# Compounds without any hit were thinned out: in the full panel of roughly 83,000, 20% have a hit.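 Single-dose data. Exposure time 48 hours. Values below 10 considered active.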 Values without a mark were called inactive. Active and inactive are the calls of the source.
# Assays:
# Test in all cases: NCI-60 one-dose screen, 48 h (100 = growth as untreated, 0 = no growth, -100 = all killed)
# Conditions in all cases: 10 µM unless noted
# NCI-H23 lung = system: NCI-H23 lung
# NCI-H226 lung = system: NCI-H226 lung
# NCI-H322M lung = system: NCI-H322M lung
# HOP-62 NSCLC = system: HOP-62 NSCLC
# NCI-H460 lung = system: NCI-H460 lung
# NCI-H522 lung = system: NCI-H522 lung
# A549/ATCC NSCLC = system: A549/ATCC NSCLC
# 786-0 renal = system: 786-0 renal
# COLO 205 colon = system: COLO 205 colon
# HOP-92 NSCLC = system: HOP-92 NSCLC
SMILES,growth (NCI-H23 lung),growth (NCI-H226 lung),growth (NCI-H322M lung),growth (HOP-62 NSCLC),growth (NCI-H460 lung),growth (NCI-H522 lung),growth (A549/ATCC NSCLC),growth (786-0 renal),growth (COLO 205 colon),growth (HOP-92 NSCLC) [%]
Cc1cccc(Cl)c1NC(=O)c1cnc(Nc2cc(N3CCOCC3)cc(N3CCOCC3)c2)s1,73.8%,68.6%,-10.4% (active),4.81% (active),51.2%,-9.13% (active),10.7%,17.1%,-4.18% (active),
CO[C@H]1C[C@@H]2CC[C@@H](C)[C@@](O)(O2)C(=O)C(=O)N2CCCC[C@H]2C(=O)O[C@H]([C@H](C)C[C@@H]2CC[C@@H](OC(=O)C(C)(CO)CO)[C@H](OC)C2)CC(=O)[C@H](C)/C=C(\C)[C@@H](O)[C@@H](OC)C(=O)[C@H](C)C[C@H](C)\C=C/C=C/C=C/1C,44.4%,34.3%,38.5%,21.8%,22.6%,22.7%,22%,26.2%,28.5%,
CCCCCCCC12Cc3ccccc3C1=Nc1c(c3ccccc3n1C)C2=O (centres undefined),84.8%,77.8%,88.4%,84%,92.7%,48.1%,75.5%,105%,112%,
Cn1ccnc1C(=O)/C=C/c1ccc(CC(=O)Nc2ccc(Br)cc2)cc1,24.5%,43.2%,6.4% (active),-32.7% (active),-11.2% (active),2.89% (active),3.64% (active),7.96% (active),6.56% (active),
COc1cc2c(Oc3ccc4[nH]c(C)cc4c3F)ncnc2cc1OCCCN1CCCC1,84%,57.3%,93%,79.8%,96.7%,88.3%,84.5%,84.6%,88.9%,
CCc1nc2ccc(Cc3ccc(C(=O)NO)cc3)cc2c(=O)n1CCc1ccccc1,-67.9% (active),-28.5% (active),12.1%,-43.4% (active),0.149% (active),-86.5% (active),-41.7% (active),-58.3% (active),-69.7% (active),
CC1(COc2ccc3c(c2)ncn3-c2ccc3cccc(N4CCC(N)CC4)c3n2)COC1,20.6%,19.9%,41.1%,2.15% (active),-33% (active),-36.9% (active),-35.2% (active),-33.2% (active),-66.5% (active),
CC(C)NC[C@@H](C(=O)N1CCN(c2ncnc3c2[C@H](C)C[C@H]3O)CC1)c1ccc(Cl)cc1,58.7%,56.2%,55.6%,54%,29.3%,53%,38%,4.37% (active),20.2%,
COC(=O)c1ccc2c(C(=Nc3ccc(N(C)C(=O)CN4CCN(C)CC4)cc3)c3ccccc3)c(O)[nH]c2c1,67.8%,47%,58.8%,38.8%,92%,39.1%,45.8%,41.4%,34%,
Nc1cc2c(cc1Br)-c1c(C(=O)O)cccc1C2O (centres undefined),87.2%,100%,,95.9%,99.4%,96.5%,91.7%,98.8%,96.3%,125
COc1cc2nccc(Oc3ccc(NC(=O)Nc4cc(C)on4)c(Cl)c3)c2cc1OC,28.8%,23.1%,32.9%,18.4%,14.5%,11.1%,4.95% (active),16.1%,-25.4% (active),
COc1ncc(-c2ccc3nccc(-c4ccnnc4)c3c2)cc1NS(=O)(=O)c1ccc(F)cc1F,3.23% (active),-4.7% (active),-31.1% (active),-14.1% (active),5.35% (active),-44% (active),-61.6% (active),4.21% (active),-83.2% (active),
NN1C(=O)CSC1=S,97.5%,100%,98.9%,81.7%,105%,73.3%,65.5%,99.2%,107%,
Cc1cc2c3c(cccc3c1)C(=O)c1ccccc1-2,81%,96.6%,82.3%,99.3%,102%,95%,104%,104%,93.4%,
NC(=O)c1n[nH]n2c1nc(=O)c1c3c(sc12)CCCC3,101%,91.4%,101%,96.5%,109%,102%,92.7%,106%,103%,
C=CCN1C(=O)c2cccc3c(-c4ccc5c(c4)ncn5C4CCCCC4)ccc(c23)C1=O,50.5%,44.8%,93.9%,67.1%,58.2%,52%,58.3%,58.8%,47%,

# From PubChem BioAssay (NCI)
